# High-throughput results deposited in PubChem by Sanford-Burnham Center for Chemical Genomics.
# In the library only some 28% were active in any assay of this set; here they are far more common.
# Mac1 fbg inh: inhibitors of human CD11b/CD18 binding to fibrinogen | actives 0.54% (n = 93,000) | AID 1497 | P05107+P11215 | K562 CD11b/CD18 adhesion to fibrinogen, ATPlite luminescence; Mn2+ added to activate the integrin | inhibition, % at 10 µM;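 active means primary inhibition of 50% or more at 10 µM, then 40% or more on retest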
# Target sequence (P05107 whole entry, looked up, other chains not shown): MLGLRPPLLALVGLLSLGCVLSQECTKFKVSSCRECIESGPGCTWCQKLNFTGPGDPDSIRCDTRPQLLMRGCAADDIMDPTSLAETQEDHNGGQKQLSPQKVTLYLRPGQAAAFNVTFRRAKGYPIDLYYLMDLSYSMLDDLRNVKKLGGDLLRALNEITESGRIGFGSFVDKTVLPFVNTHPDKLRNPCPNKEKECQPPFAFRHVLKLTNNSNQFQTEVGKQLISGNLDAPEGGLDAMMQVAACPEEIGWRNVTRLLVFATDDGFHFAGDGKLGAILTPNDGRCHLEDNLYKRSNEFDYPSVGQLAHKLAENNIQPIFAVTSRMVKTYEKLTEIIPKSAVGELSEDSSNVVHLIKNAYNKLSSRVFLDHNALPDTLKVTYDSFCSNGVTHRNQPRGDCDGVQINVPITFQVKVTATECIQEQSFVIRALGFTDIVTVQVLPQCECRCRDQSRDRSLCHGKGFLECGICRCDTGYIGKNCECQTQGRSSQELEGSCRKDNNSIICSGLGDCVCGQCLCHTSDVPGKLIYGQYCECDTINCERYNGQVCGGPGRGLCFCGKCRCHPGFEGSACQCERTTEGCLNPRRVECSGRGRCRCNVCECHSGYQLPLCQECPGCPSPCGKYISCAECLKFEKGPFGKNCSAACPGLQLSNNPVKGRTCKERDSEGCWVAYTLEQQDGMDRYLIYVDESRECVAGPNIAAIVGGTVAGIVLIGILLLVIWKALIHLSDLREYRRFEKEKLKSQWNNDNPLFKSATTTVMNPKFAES
# CYP2C9 inhib: blocks human cytochrome P450 2C9; AID 777; actives 20% (n = 96,000); CYP2C9 Supersomes, luciferin-H conversion, luminescence; inhibition, % at 5 µM;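 active means blocking of liver enzyme CYP2C9 beyond about 50% at 5 µM, limit read from the data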
# CYP2C19 activ: cytochrome P450 2C19 (human) activation; P33261; recombinant CYP2C19, luciferin-H EGE luminescence; stronger effect = higher value; 0 = fully inhibited enzyme, 1 = untreated enzyme; activation factor at 5 µM; 96,000 tested, under 10 active;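 active means activation factor of at least 2 at 5 µM in the primary screen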;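 further: 0 = wells with 2.5 mM tranylcypromine and 1 = vehicle-only wells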
# Mac1 fbg enh: enhancers of human CD11b/CD18 binding to fibrinogen. P05107+P11215. K562 CD11b/CD18 adhesion to fibrinogen, ATPlite luminescence. activation, % at 10 µM. actives 0.07% (n = 93,000);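 active means 10 µM primary screen giving 50% or more activity, confirmed by 40% or more on retest at that dose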
# CYP2C19 inh: human CYP2C19 inhibition; P33261; CYP2C19 Supersomes, luciferin-H EGE luminescence, 30 min; inhibition, % at 5 µM; actives 21% (n = 96,000);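 active means CYP2C19 inhibition above a set limit at 5 µM in the primary screen, cut at about 50% in these data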;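 further: plate controls were negative control wells for no effect and 2.5 mM tranylcypromine positive control for full effect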
# CYP2C9 act: activators of human CYP2C9. P11712. recombinant CYP2C9, luciferin-H conversion, luminescence; stronger effect = higher value; factor 1 = untreated enzyme, 0 = blocked. activation factor at 5 µM. actives 1.4% (n = 96,000). AID 1024;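 active means activation factor of 2 or more for CYP2C9 at a 5 µM dose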;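 further: 0 = sulfaphenazole-blocked wells and 1 = vehicle-only wells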
# * marks the source's active call; other numbers are inactive results; nt = no result shown.
SMILES,Mac1 fbg inh,CYP2C9 inhib,CYP2C19 activ,Mac1 fbg enh,CYP2C19 inh,CYP2C9 act
Cc1ccc(CCNC(=O)CN2CCN(Cc3ccccc3F)C2=O)cc1,-12.4,81.3*,0.5,-1.8,48.2,0.2
Cc1ccccc1NC(=O)Cc1nnc(SCc2ccc(Cl)c(Cl)c2)n1C,1.0,17.7,0.8,0.9,23.7,0.8
O=C(CCSCCc1ccccn1)Nc1ccc(Cl)cn1,3.2,23.6,0.8,-9.1,23.5,0.8
CCCN(CC(=O)Nc1ccc(C(N)=O)cc1)CC(=O)Nc1ccc(Cl)cc1Cl,-7.1,nt,nt,-0.2,nt,nt
COC(=O)c1cc(Br)c(=O)n(-c2ccc(C(C)=O)cc2)c1,-8.1,24.6,0.7,-4.4,33.6,0.8
C=CCNc1nc2c(c(=O)n(C)c(=O)n2C)n1Cc1ccc(F)cc1,20.2,3.6,0.7,-0.4,26.4,1
CCS(=O)(=O)N1CCN(C(=O)c2cccc(OC)c2)CC1,2.5,-3.0,0.7,-6.1,29.0,1
CCn1c(SCc2cccnc2)nnc1-c1c[nH]c2ccccc12,6.1,45.1,0.1,-2.1,89.2*,0.5
CCc1cc(C(=O)OC)c(NC(=O)C2CC(=O)NN2Cc2ccccc2)s1 (stereo unspecified),8.6,47.2,0.7,-6.5,28.5,0.5
CN(C)S(=O)(=O)c1ccc(-c2ccccc2)cc1,10.5,40.2,0.6,-1.7,36.1,0.6
Cn1c(=O)[nH]c(=O)c2c1nc(CN1CCN(Cc3ccccc3)CC1)n2CC(N)=O,-60.1,-11.1,1.1,-0.9,-7.1,1.1
COc1cc(OC)cc(C(=O)N[C@H](C(=O)OCC(=O)Nc2ccc(C(C)C)cc2)C(C)C)c1,-1.3,nt,nt,4.1,nt,nt
O=C(CN1CCN(Cc2ccccc2F)C1=O)NCc1cccnc1,-6.0,25.5,1,-3.2,-0.9,0.7
CC(C)(C)c1ccc(S(=O)(=O)NCCOCC(F)(F)C(F)F)cc1,5.9,-140.8,0,-2.1,97.4*,2.4*
COc1ccc(OC)c(N2C(=O)C(Cl)=C(N3CCCCC3)C2=O)c1,-4.7,78.1*,0.3,-5.0,66.5*,0.2
c1ccc([C@H]2CC3C[C@@H](c4ccccc4)N2O3)cc1,nt,-11.0,0.5,nt,45.2,1.1
Cc1ccc(NS(C)(=O)=O)c(C(=O)c2ccccc2)c1,-29.9,29.2,0.3,-3.5,69.9*,0.7
C/C(N)=C(/C#N)C(=O)CSc1nnc(Nc2c(C)cccc2C)s1,-6.4,68.6*,0.3,-3.7,72.4*,0.3
Cc1ccccc1CNC(=O)c1ccccc1C,-19.7,9.2,0.5,-3.2,54.2*,0.9
COc1cc(CN2CCN(c3ccccc3F)CC2)cc(OC)c1O,-9.5,14.1,0.2,-3.6,80.1*,0.9
COc1cccc(C2=NOC(C(=O)NCCCn3ccnc3)C2)c1 (stereo unspecified),24.6,82.0*,0,1.0,95.1*,0.2
O=C(Cn1cc2c(n1)CCCC2)Nc1ccccc1Br,-0.5,67.1*,0.1,-0.7,90.0*,0.3
Cc1ccc(NC(=O)C2C3C=CC4(CN(Cc5cccnc5)C(=O)C24)O3)cc1 (stereo unspecified),-13.3,10.3,0.9,4.9,12.8,0.9
COCC(C)NS(=O)(=O)c1ccc(NC(=O)C(Cc2ccccc2)NC(N)=O)cc1 (stereo unspecified),-3.9,34.7,0.8,-2.2,16.5,0.7
COC(=O)c1c(NC(=O)CN2C(=O)NC3(CCC(C(C)(C)C)CC3)C2=O)sc2c1CCCCC2 (stereo unspecified),-3.3,nt,nt,47.5,nt,nt
O=C(CCN1C(=O)c2ccccc2C1=O)Nn1cnnc1,3.6,90.1*,1,-1.6,-2.4,0.1
O=C(CSc1n[nH]c(-c2cccs2)n1)NCc1ccc2c(c1)OCO2,1.9,96.8*,0.1,4.1,85.3*,0
Cc1ccc2cc(CN(Cc3ccccc3)Cc3nnnn3C3CCCC3)c(=O)[nH]c2c1,12.8,81.5*,0.1,10.7,86.7*,0.2
CC(=O)Nc1ccc(S(=O)(=O)NCCc2ccc(F)cc2)cc1,nt,37.3,0.4,nt,57.9*,0.6
